We go through eight compounds from ChEMBL document CHEMBL3988442, “University of Dundee, Small-Polar-MMV Screening Library” (2021).

For some of these results: Results with a measured potency or affinity are listed apart.

What all share (parameters): scale not given: direction of the effect not stated beside the values
For assay [1], the target named is Protein translocase subunit SecA (Escherichia coli (strain K12)) (UniProt P10408). The experiment in a line: Assay to Identify E. coli SecA ATPase Inhibitors. The class given is functional. The settings on record: 30 µM.
Protein translocase subunit SecA (Escherichia coli (strain K12)), sequence (P10408 whole entry): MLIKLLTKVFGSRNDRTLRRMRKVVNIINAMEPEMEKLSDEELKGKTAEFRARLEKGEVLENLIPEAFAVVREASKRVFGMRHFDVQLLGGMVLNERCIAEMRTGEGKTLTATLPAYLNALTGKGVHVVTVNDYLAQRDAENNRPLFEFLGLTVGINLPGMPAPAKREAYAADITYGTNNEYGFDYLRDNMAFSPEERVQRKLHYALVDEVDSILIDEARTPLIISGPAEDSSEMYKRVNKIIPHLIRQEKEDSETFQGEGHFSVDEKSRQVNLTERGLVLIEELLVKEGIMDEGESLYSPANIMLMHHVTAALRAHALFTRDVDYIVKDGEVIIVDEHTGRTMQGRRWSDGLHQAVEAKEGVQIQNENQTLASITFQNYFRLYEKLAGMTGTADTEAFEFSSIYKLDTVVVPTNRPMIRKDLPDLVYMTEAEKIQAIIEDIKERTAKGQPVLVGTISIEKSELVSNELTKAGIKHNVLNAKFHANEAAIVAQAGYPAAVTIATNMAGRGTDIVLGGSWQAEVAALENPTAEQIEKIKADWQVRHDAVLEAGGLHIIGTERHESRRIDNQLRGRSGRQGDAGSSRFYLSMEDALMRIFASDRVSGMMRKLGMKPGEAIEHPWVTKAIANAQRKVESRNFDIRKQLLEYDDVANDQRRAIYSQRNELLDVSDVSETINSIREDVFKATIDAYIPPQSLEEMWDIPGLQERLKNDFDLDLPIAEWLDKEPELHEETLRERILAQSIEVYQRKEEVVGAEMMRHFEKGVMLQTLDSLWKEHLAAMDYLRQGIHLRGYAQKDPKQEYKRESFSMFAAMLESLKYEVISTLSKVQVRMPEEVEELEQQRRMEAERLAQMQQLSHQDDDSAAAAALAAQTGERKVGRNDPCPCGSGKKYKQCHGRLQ
Assay [2] has as its target T1, Ubiquitin-activating enzyme e1, putative (Leishmania donovani (strain BPK282A1)) (UniProt E9BSI1).
T1 sequence (whole entry): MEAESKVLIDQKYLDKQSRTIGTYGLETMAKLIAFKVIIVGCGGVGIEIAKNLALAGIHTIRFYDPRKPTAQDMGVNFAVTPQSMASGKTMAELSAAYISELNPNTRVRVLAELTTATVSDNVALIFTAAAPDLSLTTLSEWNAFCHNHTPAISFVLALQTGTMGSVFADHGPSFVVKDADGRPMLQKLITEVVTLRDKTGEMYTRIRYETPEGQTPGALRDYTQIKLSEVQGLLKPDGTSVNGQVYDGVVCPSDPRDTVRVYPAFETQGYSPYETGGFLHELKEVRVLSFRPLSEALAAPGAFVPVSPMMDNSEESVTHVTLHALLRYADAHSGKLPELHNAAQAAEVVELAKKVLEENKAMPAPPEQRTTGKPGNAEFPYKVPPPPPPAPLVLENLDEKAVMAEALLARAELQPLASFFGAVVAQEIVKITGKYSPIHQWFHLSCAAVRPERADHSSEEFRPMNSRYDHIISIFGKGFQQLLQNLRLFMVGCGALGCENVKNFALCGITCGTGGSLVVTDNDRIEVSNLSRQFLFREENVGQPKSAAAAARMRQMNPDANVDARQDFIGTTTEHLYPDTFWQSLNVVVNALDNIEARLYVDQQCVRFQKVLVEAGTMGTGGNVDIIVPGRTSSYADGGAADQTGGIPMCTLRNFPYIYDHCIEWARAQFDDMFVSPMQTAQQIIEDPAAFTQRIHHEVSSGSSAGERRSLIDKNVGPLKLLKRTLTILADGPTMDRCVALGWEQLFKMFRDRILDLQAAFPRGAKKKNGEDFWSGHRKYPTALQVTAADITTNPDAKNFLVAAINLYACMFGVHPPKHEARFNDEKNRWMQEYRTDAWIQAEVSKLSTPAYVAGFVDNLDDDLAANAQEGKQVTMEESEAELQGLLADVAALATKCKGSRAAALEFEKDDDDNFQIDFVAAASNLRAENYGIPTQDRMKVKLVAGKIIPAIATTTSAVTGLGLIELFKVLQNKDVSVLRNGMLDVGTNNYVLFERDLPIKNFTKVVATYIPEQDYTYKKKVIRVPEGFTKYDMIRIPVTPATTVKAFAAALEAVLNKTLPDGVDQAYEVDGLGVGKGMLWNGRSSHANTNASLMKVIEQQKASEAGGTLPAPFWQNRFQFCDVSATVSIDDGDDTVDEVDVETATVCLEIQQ
The experiment in a line: Leishmania donovani Ubiquitin Activating Enzyme (LdE1). In kind it is functional. To be noted: 30 µM.

The target of assay [3] is AMP-activated protein kinase, AMPK (Homo sapiens) (UniProt P54646+O43741+P54619+Q9UGJ0+Q9Y478+Q13131+Q9UGI9). The experiment in a line: AMP-dependent Kinase enzyme assay. An in vitro enzyme assay that detects ADP turnover that is directly proportional to AMPK activity. This uses naive AMPK that is activated during the assay with MK-8722. In kind it is functional. To be noted: 30 µM.

The target in assay [4] is Sialic acid-binding Ig-like lectin 9 (Homo sapiens) (UniProt Q9Y336). The experiment in a line: Hs-Siglec9 ALPHAscreen SOP 20170721. To be noted: 10 µM.
Sialic acid-binding Ig-like lectin 9 (Homo sapiens), sequence (Q9Y336 whole entry): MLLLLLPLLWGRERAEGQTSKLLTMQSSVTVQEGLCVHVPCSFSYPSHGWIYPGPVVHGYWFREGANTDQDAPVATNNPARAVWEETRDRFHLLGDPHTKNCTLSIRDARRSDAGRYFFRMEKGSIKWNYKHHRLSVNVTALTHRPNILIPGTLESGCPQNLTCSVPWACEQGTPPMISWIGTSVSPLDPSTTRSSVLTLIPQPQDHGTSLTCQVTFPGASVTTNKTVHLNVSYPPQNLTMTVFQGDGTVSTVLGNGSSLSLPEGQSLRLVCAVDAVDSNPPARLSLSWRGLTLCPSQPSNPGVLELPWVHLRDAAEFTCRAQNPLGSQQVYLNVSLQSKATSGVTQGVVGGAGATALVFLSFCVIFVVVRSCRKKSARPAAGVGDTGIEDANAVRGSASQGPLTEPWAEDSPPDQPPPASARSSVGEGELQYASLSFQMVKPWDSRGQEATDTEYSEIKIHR
A further assay deals with Trypanosoma cruzi. Briefly: Trypanosoma cruzi phosphomannomutase and mannose-1-phosphate guanylyltransferase assay. The settings on record: 10 µM. The class given is functional.
Assay [5] deals with T2, Arginase-2, mitochondrial (Homo sapiens) (UniProt P78540).
T2 sequence (whole entry): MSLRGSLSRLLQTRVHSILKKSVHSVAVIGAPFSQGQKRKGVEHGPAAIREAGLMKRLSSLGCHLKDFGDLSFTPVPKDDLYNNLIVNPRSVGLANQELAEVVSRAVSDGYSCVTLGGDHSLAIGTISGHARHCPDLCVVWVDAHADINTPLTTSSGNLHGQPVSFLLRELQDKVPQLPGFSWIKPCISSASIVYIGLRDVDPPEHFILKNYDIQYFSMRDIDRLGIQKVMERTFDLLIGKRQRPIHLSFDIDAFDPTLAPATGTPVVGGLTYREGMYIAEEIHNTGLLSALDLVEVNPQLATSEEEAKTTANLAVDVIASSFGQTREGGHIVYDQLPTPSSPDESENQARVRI
Briefly: in vitro enzyme assay to detect the production of urea directly proportional to the activity of Arginase II. Further: in the data most compounds retested in dose-response had high values. To be noted: 33.3 µM. In kind it is functional.

The target of assay [6] is T3, Proteasome subunit beta (Trypanosoma cruzi) (UniProt O96673).
T3 sequence (whole entry): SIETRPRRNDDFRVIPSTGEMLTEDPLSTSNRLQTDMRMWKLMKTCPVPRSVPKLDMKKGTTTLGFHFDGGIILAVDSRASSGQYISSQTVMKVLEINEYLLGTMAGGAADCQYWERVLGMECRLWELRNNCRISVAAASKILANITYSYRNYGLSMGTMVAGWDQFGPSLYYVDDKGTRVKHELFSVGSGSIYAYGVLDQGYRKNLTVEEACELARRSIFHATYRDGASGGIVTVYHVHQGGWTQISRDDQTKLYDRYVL
Briefly: Trypanosoma cruzi proteasome chymotrypsin-like activity (TcProtChymo) assay. Further: in the data most compounds retested in dose-response had high values. The settings on record: 9.37 µM. In kind it is functional.

A further assay is filed under the species Homo sapiens. Briefly: To identify inhibition of the IFN signalling (Jak-Stat) pathway via expression of an eGFP reporter gene under the control of an IFN-stimulated response element (ISRE) containing MxA promoter. The settings on record: 30 µM. In kind it is functional.
Assay [7] addresses T4, Tyrosyl-tRNA synthetase, putative (Trypanosoma cruzi (strain CL Brener)) (UniProt Q4DSP6).
T4 sequence (whole entry): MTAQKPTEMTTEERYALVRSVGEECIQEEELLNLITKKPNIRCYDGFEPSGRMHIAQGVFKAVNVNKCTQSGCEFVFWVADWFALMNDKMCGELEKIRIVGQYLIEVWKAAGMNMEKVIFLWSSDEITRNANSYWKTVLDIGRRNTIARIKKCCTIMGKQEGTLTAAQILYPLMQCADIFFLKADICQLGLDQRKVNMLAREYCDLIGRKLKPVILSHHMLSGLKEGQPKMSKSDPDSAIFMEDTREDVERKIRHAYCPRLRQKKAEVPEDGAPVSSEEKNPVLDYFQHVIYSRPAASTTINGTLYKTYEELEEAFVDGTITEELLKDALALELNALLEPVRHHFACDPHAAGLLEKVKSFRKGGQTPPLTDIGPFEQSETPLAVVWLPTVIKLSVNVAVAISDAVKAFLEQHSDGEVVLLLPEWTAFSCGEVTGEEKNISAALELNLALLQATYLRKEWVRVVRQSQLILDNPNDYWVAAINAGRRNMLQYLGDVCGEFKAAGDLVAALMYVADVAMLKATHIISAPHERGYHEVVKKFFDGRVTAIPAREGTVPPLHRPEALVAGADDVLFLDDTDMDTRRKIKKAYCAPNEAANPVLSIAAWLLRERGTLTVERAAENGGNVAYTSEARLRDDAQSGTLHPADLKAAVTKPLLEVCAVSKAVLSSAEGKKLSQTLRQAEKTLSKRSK
The experiment in a line: Trypanosoma cruzi tyrosyl tRNA synthetase (TcYRS) _High Tyrosine SOP. Further: in the data most compounds retested in dose-response had high values. In kind it is functional. To be noted: 30 µM.

The target in assay [8] is T4, Tyrosyl-tRNA synthetase, putative (Trypanosoma cruzi (strain CL Brener)). The experiment in a line: Trypanosoma cruzi tyrosyl tRNA synthetase (TcYRS) SOP. In kind it is functional. To be noted: 30 µM.
The target in assay [9] is Chromo domain-containing protein 1 (Saccharomyces cerevisiae (strain ATCC 204508 / S288c) (Baker's yeast)) (UniProt P32657). The experiment in a line: ScCHD-1 Enzyme Inhibition Assay. Further: in the data most compounds retested in dose-response had high values. The class given is functional. The settings on record: 30 µM.
Chromo domain-containing protein 1 (Saccharomyces cerevisiae (strain ATCC 204508 / S288c) (Baker's yeast)), sequence (P32657 whole entry, the tested form may be a part): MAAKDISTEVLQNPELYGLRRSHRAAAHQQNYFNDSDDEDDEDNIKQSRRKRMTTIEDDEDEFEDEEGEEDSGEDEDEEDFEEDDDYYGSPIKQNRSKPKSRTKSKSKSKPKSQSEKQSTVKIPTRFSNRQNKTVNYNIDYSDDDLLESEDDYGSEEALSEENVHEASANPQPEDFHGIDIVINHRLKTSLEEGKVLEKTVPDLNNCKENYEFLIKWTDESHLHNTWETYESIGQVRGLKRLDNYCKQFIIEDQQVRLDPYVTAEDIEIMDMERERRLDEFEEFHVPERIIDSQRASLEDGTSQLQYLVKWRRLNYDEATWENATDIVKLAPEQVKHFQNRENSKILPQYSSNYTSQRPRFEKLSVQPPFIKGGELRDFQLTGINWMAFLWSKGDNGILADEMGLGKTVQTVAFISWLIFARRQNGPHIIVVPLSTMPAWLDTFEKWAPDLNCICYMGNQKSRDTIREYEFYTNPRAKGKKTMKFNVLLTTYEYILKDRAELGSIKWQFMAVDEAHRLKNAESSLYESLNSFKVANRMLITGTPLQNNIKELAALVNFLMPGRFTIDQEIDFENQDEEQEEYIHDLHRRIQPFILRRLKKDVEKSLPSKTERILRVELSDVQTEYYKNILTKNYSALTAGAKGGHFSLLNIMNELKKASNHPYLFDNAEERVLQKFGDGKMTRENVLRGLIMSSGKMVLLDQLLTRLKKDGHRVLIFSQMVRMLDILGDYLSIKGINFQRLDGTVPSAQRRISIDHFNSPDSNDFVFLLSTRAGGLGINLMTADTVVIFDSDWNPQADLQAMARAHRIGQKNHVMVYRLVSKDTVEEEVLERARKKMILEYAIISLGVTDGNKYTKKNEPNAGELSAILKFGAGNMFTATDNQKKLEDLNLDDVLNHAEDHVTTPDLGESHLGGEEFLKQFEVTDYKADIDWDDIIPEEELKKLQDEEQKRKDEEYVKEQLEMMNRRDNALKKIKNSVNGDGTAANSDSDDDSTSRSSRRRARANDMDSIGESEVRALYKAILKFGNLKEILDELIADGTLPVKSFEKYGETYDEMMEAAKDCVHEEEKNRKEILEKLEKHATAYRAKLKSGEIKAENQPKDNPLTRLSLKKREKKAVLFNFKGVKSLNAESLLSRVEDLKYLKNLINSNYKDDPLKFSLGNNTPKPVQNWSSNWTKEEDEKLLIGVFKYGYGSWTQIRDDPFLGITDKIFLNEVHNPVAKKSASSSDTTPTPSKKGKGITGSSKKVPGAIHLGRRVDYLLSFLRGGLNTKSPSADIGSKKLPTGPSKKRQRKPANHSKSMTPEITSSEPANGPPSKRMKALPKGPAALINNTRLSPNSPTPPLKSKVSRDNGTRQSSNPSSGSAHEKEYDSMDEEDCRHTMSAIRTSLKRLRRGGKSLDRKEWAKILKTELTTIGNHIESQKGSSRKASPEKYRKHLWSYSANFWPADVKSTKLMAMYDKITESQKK

Regarding `Cc1cncc(C(=O)N2CCCC(C(=O)CCc3ccccc3)C2)c1` (stereo not drawn), the Percent Effect in assay [1] is 3.06%; in assay [2] it was 2.74%; in assay [3], 1.42%; in [4], 1.76%; in the assay on Trypanosoma cruzi it was -5.88%; in [5], 4.54%. In addition, the Percent Effect is 19.2% in [6]; 14.7% in the assay filed under Homo sapiens; 4.3% in assay [7]; 15% in assay [8]; -12.2% in assay [9].

For `COCCN(C)C(=O)Nc1ccc2c(ccn2CCOC)c1`, the Percent Effect in assay [1] was -6.84%; in assay [2], 28.9%; in assay [3], -12.8%; in assay [4], 0.86%; in the assay with Trypanosoma cruzi it was 6.33%; in [5] it was -1.18%. Also, the Percent Effect in assay [6] is -0.0959%; in the assay listed under Homo sapiens, 1.75%; in assay [7], 4.25%; in [8], 13%; in assay [9], -17.1%.

Turning to `NC(=O)C1CN(C(=O)Nc2cc(Cl)cc(Cl)c2)CCO1` (stereo not drawn), the Percent Effect in assay [1] was -2.58%; in [2], 0%; in [3] it was 0.0499%; in [4], 4.99%; with Trypanosoma cruzi, 4.17%; in assay [5], -3.19%. Besides, the Percent Effect in assay [6] is 12.1%; in the assay filed under Homo sapiens, 22.7%; in assay [7], 4.17%; in [8], 11.1%; in [9] it was 2.8%.

Consider `Cc1n[nH]c(C)c1C1CCCN1C(=O)NCC(=O)NC(C)(C)C` (stereo not drawn), for which the Percent Effect in [1] is -4.22%; in [2] it was 0%; in [3], 26.9%; in assay [4], 3.62%; in the assay with Trypanosoma cruzi, -6.86%; in assay [5], 2.27%. Also, the Percent Effect in [6] was 3.9%; in the assay listed under Homo sapiens, 0.328%; in assay [7] it was 1.07%; in [8], 2.5%; in assay [9], -0.359%.

With `Cc1nc(C)n(CC2CCCN(c3ncnc4ccsc34)C2)n1` (stereo not drawn), the Percent Effect was -0.224% in assay [1]; 10.8% in assay [2]; 4.37% in assay [3]; -5.33% in [4]; -7.08% in the assay with Trypanosoma cruzi; 1.2% in [5]. Besides, the Percent Effect in assay [6] was 14.2%; in the assay listed under Homo sapiens it was 73.4%; in assay [7], 6.4%; in [8], 16.1%; in assay [9], -6.75%.

Take `Cc1cnn(C2CCCN(C(=O)c3cccc(Cn4ccnc4)c3)C2)c1` (stereo not drawn): the Percent Effect was -1.7% in assay [1]; 13.9% in [2]; -5.85% in [3]; -7.26% in [4]; 2.36% with Trypanosoma cruzi; -4.09% in [5]. The Percent Effect was 17.3% in assay [6]; 25.8% in the assay listed under Homo sapiens; 1.04% in [7]; 10.1% in assay [8]; -30.4% in assay [9].

For the compound `Cn1cc(-c2nc(CN3CCN(CCO)CC3)cs2)cn1`, the Percent Effect in assay [1] was 0.128%; in assay [2], 15.8%; in assay [3], 4.54%; in [4], -2.39%; in the assay on Trypanosoma cruzi, -0.376%; in assay [5] it was -1.53%. The Percent Effect in assay [6] is 21.9%; in the assay filed under Homo sapiens, 17%; in assay [7] it was 9.31%; in [8] it was 19.5%; in assay [9] it was -10.9%.

As for `CN(C)C(=O)c1ccc2c(c1)N(C)C(CC(=O)NCc1ccno1)CO2` (stereo not drawn), the Percent Effect in [1] is -0.872%; in assay [2] it was 6.94%; in assay [3], -9.68%; in assay [4], 0.254%; in the assay with Trypanosoma cruzi it was 1.85%; in [5], 15%. The Percent Effect in assay [6] is 20.7%; in the assay filed under Homo sapiens, 18.1%; in assay [7] it was 7.37%; in assay [8], 10.3%; in assay [9], -2.72%.
